Rows were chosen to be rich in hits. Some 2.4% of all compounds tested hit in one or more screens of this group.
NOD2 RIPK2 PPI – blocks binding of human NOD2 to RIPK2. O43353. CHO BLA complementation NOD2-RIPK2, CCF4 ratio. inhibition, % at 4.98 µM. 0.38% of 360,000 active. AID 624267; in the data active = inhibition above about 21%
Target sequence (O43353 whole entry, looked up): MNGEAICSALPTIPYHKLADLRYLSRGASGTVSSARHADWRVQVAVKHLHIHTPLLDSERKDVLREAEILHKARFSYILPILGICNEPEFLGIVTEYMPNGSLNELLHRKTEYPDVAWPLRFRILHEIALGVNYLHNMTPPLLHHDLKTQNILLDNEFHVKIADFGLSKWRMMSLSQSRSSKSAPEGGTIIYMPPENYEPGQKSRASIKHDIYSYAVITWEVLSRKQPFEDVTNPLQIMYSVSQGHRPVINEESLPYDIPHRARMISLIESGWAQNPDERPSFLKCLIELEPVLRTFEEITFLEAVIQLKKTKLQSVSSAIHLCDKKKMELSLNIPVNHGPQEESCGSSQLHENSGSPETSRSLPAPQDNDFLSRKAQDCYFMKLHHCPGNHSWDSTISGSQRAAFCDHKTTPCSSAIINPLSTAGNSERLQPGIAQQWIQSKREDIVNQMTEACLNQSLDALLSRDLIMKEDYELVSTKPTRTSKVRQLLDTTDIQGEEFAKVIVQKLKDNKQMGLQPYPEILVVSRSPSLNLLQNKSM
ABHD5 PLIN5 PPI – ABHD5-PLIN5 protein interaction inhibition; Q00G26+Q8WTS1; Split G. princeps luciferase complementation, luminescence, 4 h; inhibition, % at 4 µM; 0.78% of 360,000 active; AID 602281;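 active = inhibition above the mean inhibition across every tested compound plus 3 SD, cut at about 22% in these data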
HTR2A ag – mouse HTR2A agonism via beta-arrestin recruitment | 0.66% of 360,000 active | AID 624169 | CHO-K1 mHTR2A beta-arrestin complementation, luminescence; percent of 30 µM serotonin response | activation, % at 7.6 µM;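 active = activation above a run cutoff, the mean activation of all tested compounds plus 3 SD, cut at about 14% in these data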
TLR4-MyD88 BLA – TLR4-MyD88 interaction inhibition in cells. O00206+Q99836. HeLa CL3-4 TLR4/MyD88 BLA complementation, FRET ratio. inhibition, % at 8.4 µM. 0.18% of 200,000 active. AID 861; in the data active = inhibition above about 25%
TLR9-MyD88 inh – TLR9-MyD88 interaction inhibition | CHO BLA complementation TLR9-MyD88, CCF4 FRET ratio | Q9NR96+Q99836 | inhibition, % at 4.98 µM | 0.21% of 340,000 active;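 active = inhibition above the mean over all tested compounds plus 3 SD, cut at about 21% in these data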
CRFR2-BP antag – antagonists of CRF-binding protein/CRF-R2 receptor complex; inhibition, % at 11.8 µM; AID 588475; HEK293 CRF-R2/CRF-BP, CRF-induced calcium fluorescence; 0.59% of 350,000 active;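 active = inhibition of the ligand-induced calcium signal above about 50% at the single tested concentration, limit read from the data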
TLR4-MyD88 conf – TLR4-MyD88 interaction inhibition confirmed; shares compounds with TLR4-MyD88 BLA; HeLa CL3-4 BLA complementation, CCF4 FRET ratio; inhibition, % at 8.4 µM; 50% of 350 active;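 active = mean inhibition across three repeat runs above about 25% carried over from the earlier screen, limit read from the data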
BLA inhibitor ct – counter-screen for TLR4-MyD88 inhibitors: beta-lactamase reporter inhibitors; shares compounds with TLR4-MyD88 BLA; HeLa BLA reporter, CCF4 FRET ratio; inhibition, % at 8.4 µM; 63% of 350 active; AID 1237;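 active = mean inhibition over three repeats above about 26% taken from the earlier screen, limit read from the data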;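 note: HeLa cells stably expressing beta-lactamase reporter as counterscreen for TLR4-MyD88 inhibitors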
TLR9-MyD88 conf – confirmation of human TLR9-MyD88 binding inhibitors. shares compounds with TLR9-MyD88 inh. CHO TLR9/MyD88 BLA complementation, CCF4 FRET ratio. inhibition, % at 4.98 µM. 51% of 680 active;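 active = mean inhibition across three repeats above about 21% taken from the earlier screen, limit read from the data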;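 note: blue over green emission ratio reports constitutive TLR9 MyD88 association via BLA complementation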
BLA nonselective – beta-lactamase reporter inhibition, counter-screen artifact | shares compounds with TLR9-MyD88 inh | CHO-BLA cells, CCF4 FRET ratio, BLA reporter | inhibition, % at 4.98 µM | 7% of 680 active;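 active = mean inhibition above a 50% cutoff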;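 note: counterscreen of TLR9-MyD88 hits on CMV-driven BLA in CHO-K1 cells; higher means less blue over green ratio so more BLA blockade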
TLR9 CHO tox – counter-screen for TLR9-MyD88 inhibitors: cytotoxicity in CHO cells | inhibition, % at 4.98 µM | 39% of 680 active | shares compounds with TLR9-MyD88 inh | luminescence | AID 588336; in the data active = inhibition above about 11%
Numbers stand for hits; i = inactive; nt = not tested or not shown.

SMILES | NOD2 RIPK2 PPI | ABHD5 PLIN5 PPI | HTR2A ag | TLR4-MyD88 BLA | TLR9-MyD88 inh | CRFR2-BP antag | others
CC(C)C1CN1CC(O)Cn1ccnc1[N+](=O)[O-] (stereo not drawn) | i | i | i | nt | nt | nt
COc1cc(/C=C(/C)[N+](=O)[O-])ccc1OCc1ccccc1Cl | 81 | 90 | i | i | 34 | i | TLR9-MyD88 conf=34;BLA nonselective=i;TLR9 CHO tox=99
CC(C)(C)P(=O)(N1CCOCC1)N1CCOCC1 | i | i | i | i | i | i
CCC1(C)OC(c2ccccc2)=C/C(=C/C=C2C(=O)NC(=O)NC2=O)O1 (stereo not drawn) | i | i | i | i | 33 | i | TLR9-MyD88 conf=25;BLA nonselective=i;TLR9 CHO tox=i
CC(C)[C@H]1C(=O)N2CCC[C@H]2[C@]2(O)O[C@](NC(=O)[C@@H]3C=C4c5cccc6[nH]cc(c56)C[C@H]4N(C)C3)(C(C)C)C(=O)N12 | i | i | 49 | i | i | i
COCCCNP1(=O)OCC(C)([N+](=O)[O-])CO1 (stereo not drawn) | i | i | i | nt | i | i
Cc1ncc([N+](=O)[O-])n1CCOC(N)=O | i | i | i | nt | i | 67
CC(C)[C@@]1(NC(=O)[C@@H]2C=C3c4cccc5[nH]cc(c45)C[C@H]3N(C)C2)O[C@@]2(O)[C@@H]3CCCN3C(=O)[C@H](Cc3ccccc3)N2C1=O | nt | nt | nt | i | nt | nt
O=C(CSc1ccccc1)N1CCC2(CC1)OCCO2 | i | i | i | i | i | i
COC(=O)C1=C(c2ccc(OCc3ccccc3)cc2)C[C@@H]2CC[C@H]1N2C(=O)NC1CCN(Cc2ccccc2)CC1 | i | i | i | nt | i | i
CCOP(=O)(OCC)C(c1ccccc1)N(C)C=O (stereo not drawn) | 58 | i | i | i | i | i
CCC(C)C1N=C(c2ccccc2)c2cc(Cl)ccc2N(CC(=O)NCc2ccco2)C1=O (stereo not drawn) | i | i | i | i | i | 55
Oc1c(Cl)c(Cl)c(Cl)c(Cl)c1Cl | i | i | i | nt | i | 54
O=P(/C(=N/O)N1CCOCC1)(N1CCOCC1)N1CCOCC1 | i | i | i | i | i | 55
C[C@]12C[C@H](O)[C@@H](O)C[C@@H]1CC[C@@H]1[C@@H]2CC[C@]2(C)C(=O)CC[C@@H]12 | i | i | i | nt | nt | nt
CCn1c(O)c(C=Nc2ccc(N3CCOCC3)c(Br)c2)c(=O)n(CC)c1=S | i | i | i | i | i | i
CC1[C@H]2Cc3ccc(O)cc3[C@]1(C)CCN2CCc1ccccc1 (stereo partly drawn) | i | i | i | nt | i | i
COc1ccc(Cn2c(O)c(/C=N/NC(=O)c3ccccc3)c(=O)[nH]c2=O)cc1 | i | i | i | i | i | 55
CC[n+]1c(-c2ccccc2)c2cc(N)ccc2c2ccc(N)cc21 | i | i | i | nt | i | i
Nc1c(Br)cc2c3c(cccc13)-c1ccccc1-2 | nt | nt | nt | nt | nt | i
COc1ccc(N2C(=O)/C(=C/c3ccc(N(C)C)o3)C(=O)NC2=S)cc1 | i | 23 | i | nt | i | i
CC(C)S(=O)(=O)N1Cc2ccccc2-n2nncc2C1 | i | i | i | nt | i | i
NC(Cc1ccc(F)cc1)c1csc(Nc2ccccn2)n1 (stereo not drawn) | i | i | i | nt | nt | nt
Clc1cnc(Oc2ccc(Oc3ncc(Cl)cc3Cl)cc2)c(Cl)c1 | i | i | i | i | i | 72
CCOC(=O)[C@]12Cc3c(cc(OC)c(OC)c3OC)[C@H]1N(C)C(=O)c1cc(OC)ccc12 | i | 23 | i | nt | nt | nt
SMILES | NOD2 RIPK2 PPI | ABHD5 PLIN5 PPI | HTR2A ag | TLR4-MyD88 BLA | TLR9-MyD88 inh | CRFR2-BP antag | others
COc1ccc(-n2c(/C=C/c3ccc(O)c(OC)c3)nc3ccccc3c2=O)cc1 | i | i | i | nt | i | i
COc1cc2c(c(OC)c1OC)-c1ccc(SC)c(=O)cc1C(NC(C)=O)CC2 (stereo not drawn) | i | i | i | nt | i | i
Cc1ccc(/C=C2\C(=O)NC(=S)N(c3ccc(F)cc3)C2=O)s1 | i | i | i | 26 | i | i | TLR4-MyD88 conf=i;BLA inhibitor ct=i
CN(C)c1ccc(C(=O)N/N=C/C23CC[C@@H](O)CC2(O)CC[C@@H]2[C@@H]3CCC3(C)C(C4=CC(=O)OC4)CCC23O)cc1 (stereo partly drawn) | i | i | i | nt | i | 54
CCn1c(O)c(C=Nc2ccc(N3CCOCC3)cc2)c(=O)n(CC)c1=S | i | i | i | 44 | i | i | TLR4-MyD88 conf=50;BLA inhibitor ct=69
COc1cc(C=C2C(=O)NC(=O)NC2=O)ccc1OCc1ccc([N+](=O)[O-])cc1 | i | i | i | i | i | i
CC(=O)OC(C)(C)/C=C/C(=O)[C@](C)(O)[C@H]1[C@H](O)C[C@@]2(C)[C@@H]3CC=C4[C@H](C[C@H](O)C(=O)C4(C)C)[C@]3(C)C(=O)C[C@]12C | i | i | i | i | i | i
C[N+]1(C)C2CC(OC(=O)C(CO)c3ccccc3)CC1C1OC12 (stereo not drawn) | i | i | i | nt | i | i
CC(C)C[C@H]1C(=O)N2CCCC2[C@]2(O)O[C@](NC(=O)[C@@H]3C=C4c5cccc6[nH]cc(c56)CC4N(C)C3)(C(C)C)C(=O)N12 (stereo partly drawn) | i | i | 30 | i | i | i
COC(=O)C1=C(c2ccc(OCc3ccccc3)cc2)C[C@@H]2CC[C@H]1N2C(=O)NCCc1ccc(F)cc1 | i | i | i | nt | i | i
CCOc1cc(/C=C2/C(=O)NC(=O)N(c3ccc(CC)cc3)C2=O)ccc1OC(=O)c1cccs1 | i | 22 | i | i | i | i
CCCCCCC(=O)c1c(O)n(-c2ccccc2OC)c(=O)[nH]c1=O (tested in a mixture with another compound) | i | i | i | nt | nt | i
O=C1CC2OCC=C3CN4CCC56c7ccccc7N1C5C2C3CC46O (stereo not drawn) | i | i | i | nt | nt | nt
O=C(O)c1cc[c]([Hg][Cl])cc1 | i | 82 | i | nt | i | i
CCN(CC)CCN=C(C)c1c(O)n(-c2ccccc2OC)c(=O)[nH]c1=O | i | i | i | i | i | 87
Oc1cc(Cl)ccc1Oc1ccc(Cl)cc1Cl | i | i | i | nt | i | i
